Laboratory results published in PubChem BioAssay (NCATS).
Records with an inconclusive call do not appear. Activity calls are given as the source filed them. Calls come from the whole dose curve; as a rule, active = well fitted cell-killing curve with a large enough effect; inconclusive = small, poorly fitted or top-dose-only effect; inactive = flat fitted curve, though single readings scatter.

Assay: Cell Viability - LYMP2-009 (AID 968); note: nearly all actives have a fitted effect of over 55% in size;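 for activity change, negative = viability loss: 0% = DMSO alone and the full-kill end = tetraoctylammonium bromide at 92 µM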
Conditions: LYMP2-009 lymphoblastoid cell viability; series mostly up to 92.2 µM; activity change, negative = viability loss: at the top concentration
Description: NIH Chemical Genomics Center [NCGC]
NIH Molecular Libraries Screening Centers Network [MLSCN]
National Institutes of Environmental Health Sciences [NIEHS]
National Toxicology Program [NTP]
We have developed a 1536-well cell-based assay for quantitative high throughput screening (qHTS) against a number of cell lines to determine in vitro cytotoxicity of small molecules. This particular assay uses a human lymphoblastoid cell line (LYMP2-009) purchased from Coriell Institute for Medical Research.
NCGC Assay Protocol Summary:
The CellTiter-Glo luminescent cell viability assay (Promega) is a homogeneous method to measure the number of viable cells in culture. The end point readout of this assay is based on quantitation of intracellular ATP, an indicator of metabolic activity, using the luciferase reaction. Luciferase catalyzes the oxidation of beetle Luciferin to oxyluciferin and light in the presence of ATP. The luminescent signal is proportional to amount of ATP present.
Using the CellTiter-Glo luminescent cell viability assay, the amount of cellular ATP was measured in the lymphoblastoid cell line with complete culture medium following compound treatment for 24 hours. The assay was performed in opaque white Kalypsys 1536-well plates. In the screen, tetraoctylammonium bromide was used as positive control. Library compounds were measured for their ability to cause acute toxicity in the cell line, as reflected by a decrease in intracellular ATP levels, in a concentration-dependent manner. […] AC50 values were determined from concentration-response data modeled with the standard Hill equation.
qHTS protocol for CellTiter Glo lymphoblastoid cellular assay
[Step] [Parameter] [Value] [Description]
1. Reagent; 5 uL; 2500 lymphoblastoid cells/well
2. Time; 5 hr; 37 C incubation
4. Controls; 23 nL; Tetraoctylammonium bromide 6.4pM to 92 uM
5. Time; 24 hr; 37 C incubation
6. Reagent; 5 uL; CellTiter Glo reagent
7. Time; 30 min; Room Temperature
8. Detection; Luminescence; Viewlux plate reader
Keywords: cell viability, cytotoxicity, lymphoblastoid cell line, luminescence, NTPHTS, NTPHTS_NCGC, NIEHS, DSSTox, MLSMR, MLSCN, NIH Roadmap, qHTS, NCGC
Potency is the fitted concentration of half-maximal effect.

Row | SMILES | activity change, negative = viability loss | Potency
1 | CCCC(=O)Cl | -7.56% (inactive) | –
2 | Cc1ccc([N+](=O)[O-])cc1C | -1.9% (inactive) | –
3 | OCC1CO1 (stereo not given) | -6.03% (inactive) | –
4 | O=C1C(Cl)=C(Cl)C(=O)C(Cl)=C1Cl | – | 20 µM (active)
5 | CCCCCCCC(=O)Cl | -0.625% (inactive) | –
6 | CCNc1nc(Cl)nc(NC(C)C)n1 | -10.3% (inactive) | –
7 | c1ccc(N=Nc2ccccc2)cc1 | -24% (inactive) | –
8 | C=CCOC(C)=O | -2.08% (inactive) | –
9 | ClC(Cl)(Cl)c1ccccc1 | – | inactive
10 | C=CCc1ccc2c(c1)OCO2 | -7.62% (inactive) | –
11 | COC1=CC(=O)OC(CCc2ccccc2)C1 (stereo not given) | -10.6% (inactive) | –
12 | O=C(Cl)/C=C/C(=O)Cl | -8.84% (inactive) | –
13 | Brc1ccc(Oc2cc(Br)c(Br)cc2Br)c(Br)c1 | – | inactive
14 | Clc1cc(Cl)c(-c2cc(Cl)c(Cl)cc2Cl)cc1Cl | -2.61% (inactive) | –
15 | CCOP(=S)(OCC)Oc1ccc([N+](=O)[O-])cc1 | – | inactive
16 | Brc1ccccc1 | -7.12% (inactive) | –
17 | COC1=CC(=O)O[C@@H](/C=C/c2ccc3c(c2)OCO3)C1 | -19.7% (inactive) | –
18 | CCc1cccc(CC)c1N(COC)C(=O)CCl | – | 50.1 µM (active)
19 | C=CC(=O)OCC | 3.92% (inactive) | –
20 | N#CCCCl | – | inactive

Row | SMILES | activity change, negative = viability loss | Potency
21 | CCOc1ccc(N)cc1 | -14.2% (inactive) | –
22 | Cc1ccccc1N | – | inactive
23 | C=C(C)C(=O)OCC1CO1 (stereo not given) | -3.31% (inactive) | –
24 | C=CCc1ccc(OC)cc1 | 4.42% (inactive) | –
25 | C=CCOC(=O)c1ccccc1N | -2.96% (inactive) | –
26 | Clc1ccc2ccccc2c1 | -7.24% (inactive) | –
27 | COc1ccc(C=O)cc1OC | 3.48% (inactive) | –
28 | ClC1=C(Cl)C2(Cl)C3C4C=CC(C4)C3C1(Cl)C2(Cl)Cl (stereo not given) | -21.7% (inactive) | –
29 | CCSC(=O)Cl | 3.53% (inactive) | –
30 | CCC[CH2][Sn]([Cl])([Cl])[Cl] | -3.45% (inactive) | –
31 | COc1ccc(N)cc1 | -12.6% (inactive) | –
32 | CCCCOC(=O)c1ccccc1C(=O)OCCCC | -4.34% (inactive) | –
33 | C=CC(N)=O | – | inactive
34 | O=S1OCC2C(CO1)C1(Cl)C(Cl)=C(Cl)C2(Cl)C1(Cl)Cl (stereo not given) | -23.5% (inactive) | –
35 | Clc1nc(Cl)nc(Cl)n1 | -7.36% (inactive) | –
36 | O=NN(CCO)CCO | -6.14% (inactive) | –
37 | C=C(Cl)Cl | -1.36% (inactive) | –
38 | C[C@H]1CCCC(=O)CCC/C=C/c2cc(O)cc(O)c2C(=O)O1 | -17.7% (inactive) | –
39 | CCN(CC)c1ccccc1 | 0.837% (inactive) | –
40 | C[N+](C)(C)Cc1ccccc1 | -4.25% (inactive) | –
